Out of some 48,000 compounds screened, about 13,000 (27%) showed an effect of 50% or more. The list shows a part of the results.
test system: Wolbachia pipientis; assay: Anti-Wolbachia Cell-Based Screen; type: functional; design: scale not given: in the data most compounds retested in dose-response had high values; conditions: 5 µM

| Compound | Percent Effect [%] |
| --- | --- |
| CS(=O)(=O)c1ccc(NC(=O)N2CCc3sccc3C2)cn1 | 17.51 |
| COc1ccccc1-c1cc(NC(=O)CC2CCS(=O)(=O)C2)[nH]n1 (stereo not given) | 2.425 |
| COc1c(CNCc2cccc(C(=O)N(C)C)c2)c(C)nn1C | 120.7 |
| Cc1ccc([C@@H]2CN(C(=O)c3ccon3)C[C@H]2NC(=O)C2CC2)cc1 | -0.9032 |
| NS(=O)(=O)Cc1ccc(CNc2cncc(-n3cccn3)n2)cc1 | 114 |
| O=C(Nc1cc(CSCCO)ccn1)c1cc2ccccc2[nH]1 | -29.11 |
| CCc1nnc2n1CCN(C(=O)c1ccc(-c3ccco3)nc1C)C2 | -7.114 |
| Cn1ccc(C(=O)NC2CCC23CCN(C(=O)c2cnccn2)CC3)c1 (stereo not given) | 13.19 |
| O=C(CNc1ccc(F)cc1OCC(F)(F)F)NCc1ccco1 | -21.13 |
| CN(C)CCNC(=O)CC1CCN(c2cccnn2)CC1 | 87.97 |
| COc1ccc(OCc2cc(C(=O)N3C[C@@H](C)O[C@@H](C)C3)n[nH]2)c(Cl)c1 | -0.1203 |
| CC(c1ccccc1)n1c(SCC(=O)O)nnc1-c1ccn[nH]1 (stereo not given) | -4.886 |
| O=c1[nH]c(-c2ccncc2)ncc1-c1ccnc(NC2CCCCC2)n1 | 85.21 |
| CC(C)c1nnc2n1CCN(CC(=O)Nc1sccc1C#N)C2 | -2.717 |
| CNC(=O)C1(c2cnccn2)CCCN1C(=O)c1ncccc1C (stereo not given) | 109.2 |
| O=C(NCc1cc(O)ncn1)C1COc2ccccc2C1 (stereo not given) | -5.183 |
| O=C(NCC1CC1)[C@@H]1CCO[C@@H]2CCN(Cc3ccco3)C[C@H]21.O=C(O)C(F)(F)F | -5.269 |
| CCOC1CCCN(C(=O)c2ccccc2NCc2cccnc2)C1 (stereo not given) | 55.92 |
| CC(=O)N[C@@H]1CN(C(=O)CC2CC2)C[C@H]1O | 207.4 |
| CC(C)Nc1ncnc2c1CCN(C(=O)NCc1cccc(F)c1)CC2 | 86.35 |
| Cc1nn(C)c(Cl)c1C(=O)NCc1cccnc1N1CCOCC1 | 97.98 |
| CN(CCOc1ccccc1F)S(=O)(=O)CC1CCOCC1 | 2.029 |
| CC(OCC1CC1)C(=O)NCc1ccc(Cn2ccnc2)cc1 (stereo not given) | -1.593 |
| COc1cc(/C=C/c2ncc(C(=O)O)s2)cc(Cl)c1O | 10.97 |

| Compound | Percent Effect [%] |
| --- | --- |
| CC(c1nccs1)N(C)S(=O)(=O)NCc1ccccc1 (stereo not given) | 97.09 |
| CCC1CN(c2cnn(-c3ccccc3)c(=O)c2Cl)CCO1 (stereo not given) | 4.552 |
| COCC(=O)NC[C@]1(O)CN(Cc2ccc3c(c2)OCCO3)C[C@H]1O | 114.3 |
| Cc1ccc(CC(=O)Nc2ccc(CS(C)(=O)=O)c(F)c2)cc1 | -3.383 |
| c1ccc(Cc2nnc(CN3CCCC3Cn3cccn3)o2)cc1 (stereo not given) | 131.9 |
| OCC1CCCN1c1cc(NCc2ccc(Cl)s2)ncn1 (stereo not given) | 16.81 |
| O=C(O)C(F)(F)F.O=C(O)C(F)(F)F.c1cncc(COCc2nnc3n2CCN(Cc2ccco2)C3)c1 | -13.62 |
| O=C(COc1ccccc1)N1C[C@@H]2COC[C@]2(COc2cccnc2)C1.O=C(O)C(F)(F)F | 107.1 |
| COc1ccc(C(=O)O)c(OCC(=O)NC(C)c2ccc(F)cc2)c1 (stereo not given) | -5.25 |
| CNC(=O)CN1CCC(CN(C)Cc2ccncc2Cl)CC1 | 104.1 |
| c1cc(-c2noc([C@@H]3Cc4nc[nH]c4CN3)n2)ccn1 | -6.71 |
| CC(O)Cc1cn(CC2CCN(c3nccc4occc34)CC2)nn1 (stereo not given) | 2.668 |
| CC1CN(c2ncnc3c2cnn3C)CCN1c1nccs1 (stereo not given) | 136.1 |
| Cn1cc(CN2CC[C@@H]3[C@@H](CCC(=O)N3CCc3c[nH]cn3)C2)cn1 | 6.547 |
| COc1cccc([C@H]2CN(C(=O)c3nnc4n3CCCC4)C[C@@H]2N)c1 | -27.9 |
| CC(C)c1csc(C(=O)N(C)c2ccc(Br)cn2)n1 | -10.23 |
| Cn1cccc1C(=O)NCc1cnc2n1CCN(CC1CC1)C2.O=C(O)C(F)(F)F | -11 |
| O=C(O)C(F)(F)F.c1ccc(CN2Cc3nccn3CC(Cn3cccn3)C2)nc1 (stereo not given) | 97.11 |
| c1cc(CCNc2ncnc3c2CCN(Cc2ccoc2)CC3)ccn1 | -12.64 |
| CSCCC(C)NC(=O)N(C)Cc1cc(Cl)cn1C (stereo not given) | -13.17 |
| CC(C)NC(=O)N1CCN2C(=O)OC[C@H]2C1 | -2.318 |
| COCCN1CCCn2cnc(CNC(=O)N(C)C)c2C1.O=C(O)C(F)(F)F.O=C(O)C(F)(F)F | -21.14 |
| Cc1csc2c(C3CCCN(C(=O)CCn4ccnc4)C3)nc(C)n12 (stereo not given) | 85.68 |
| O=C(c1ccccc1)N1CCN(C2CCc3ccc(F)cc32)CC1 (stereo not given) | -8.707 |

| Compound | Percent Effect [%] |
| --- | --- |
| CNC(=O)c1cn2cc(-c3cccc(Cl)c3)n(CC=C(C)C)c(=O)c2n1 | 3.943 |
| Cn1cccc1C(=O)Nc1cc(F)ccc1OCC1CCCO1 (stereo not given) | -3.687 |
| CN(C)c1ncnc2c1CCN(C(=O)CN1CCCCC1)C2 | -9.788 |
| COCCCN1CCC(CNc2nccc(-c3cnn(C)c3)n2)C1 (stereo not given) | 0.7819 |
| Cc1nc2c(c(NCCc3nc(C)c(Cl)s3)n1)CCNCC2 | 2.221 |
| O=C(NCc1nc[nH]n1)c1cc(COc2cccc(C(F)(F)F)c2)[nH]n1 | 0.1207 |
| O=C1CCCCCN1CCc1nc(-c2cccnn2)no1 | 101.6 |
| COc1cccc(COCC(O)CN(C)c2ccc(C)cc2C)c1 (stereo not given) | 0.5373 |
| CN1CCC2(CC1)Cc1ccccc1CN(C(=O)CN)C2 | 99.69 |
| Fc1ccc(CN2CCCn3nnc(COCC4CC4)c3C2)cc1.O=C(O)C(F)(F)F | -22.46 |
| COc1coc(CN2CCCC(CCc3c(F)cccc3F)C2)cc1=O (stereo not given) | 17.04 |
| CCc1noc(CC)c1CC(=O)N1CCN(C(=O)C2CCCC2)CC1 | -21.61 |
| COc1ccc2c(C)c(C(=O)NCC3CN(S(C)(=O)=O)CCO3)oc2c1 (stereo not given) | -45.67 |
| CC(C)CN1CCN(C(=O)NCc2cccnc2-n2cccn2)CC1 | 4.797 |
| COCc1nn(C(C)C)c2c1CCN(Cc1cccs1)C2.O=C(O)C(F)(F)F | 0.7419 |
| O=C(c1ccncc1F)N1CCN(CC2CC2)c2ncccc2C1 | 10.49 |
| Cc1cnn(C2CN(CC(O)c3ccccc3)C2)c1 (stereo not given) | 7.133 |
| O=C(CNC1CCc2ncnn2C1)NCCc1cccs1 (stereo not given) | 2.681 |
| CCOC1CCC2(CCN(C(=O)c3c[nH]cn3)CC2)c2ccccc21 (stereo not given) | 107.8 |
| CC[C@H](CO)NC(=O)c1coc(COc2cccc(F)c2F)n1 | -21.32 |
| Cc1cccc(CS(=O)(=O)Cc2ccn(C)c(=O)c2)c1 | -8.677 |
| Cc1ccccc1N1CCCN(c2ccncn2)CC1 | -18.24 |
| CCN(CCc1nc2cc(C)ccc2[nH]1)C(=O)COC | 16.32 |
| O=C(O)C(F)(F)F.O=C1CC[C@]2(CC[C@@H](NC3CCOC3)CC2)N1Cc1ccccc1 (stereo not given in full) | -11.81 |

| Compound | Percent Effect [%] |
| --- | --- |
| c1cnc(NCC2Cn3nnc(-c4ccsc4)c3CO2)nc1 (stereo not given) | -8.794 |
| Cc1cn2c(CN(C)C(=O)c3cnc(N)c(Cl)c3)c(C)nc2s1 | 7.837 |
| O=C(Cc1cccc(F)c1)N1CCc2ncnc(N3CCCC3)c2CC1 | -1.475 |
| Cc1cccc(OC2CCN(c3ncc(C#N)cc3Cl)CC2)n1 | -14.79 |
| CC(C)CN1CCN(Cc2nc3c(s2)CCCC3)[C@H]2CS(=O)(=O)C[C@H]21 | -7.173 |
| Cc1ccnc(OC[C@@]23CCO[C@@H]2CCN(c2ncc(F)cn2)C3)n1.O=C(O)C(F)(F)F | -3.381 |
| CCOc1ccc(C(=O)N(Cc2cnn(C)c2)C(C)C)cc1OCC | 111.9 |
| N#Cc1ccnc(N2CCC(c3nccn3Cc3cscn3)CC2)c1 | 9.295 |
| Cc1cc(NC2CCN(c3ccccc3)C2)n2ncnc2n1 (stereo not given) | -12.56 |
| COc1c(C2CCCN2Cc2nnc(C3CC3)n2C)c(C)nn1C (stereo not given) | 1.396 |
| COc1ccc(CN(C)[C@@H]2CN(C(=O)c3ccnn3C)C[C@H]2O)cc1 | 97.48 |
| Cn1nc2c(cc1=O)CN(Cc1nc(-c3cccs3)no1)CC2 | -4.413 |
| CC(NC(=O)N1CCc2ccccc21)c1nncn1C (stereo not given) | -4.094 |
| CN(C)C1COC2(CCN(S(=O)(=O)c3ccc(F)cc3)CC2)C1.O=C(O)C(F)(F)F (stereo not given) | -7.314 |
| O=C(NCCc1ccccn1)NC1CCN(c2ncccn2)CC1 | 4.674 |
| CCNc1ncc(C(=O)N2CCOC(CCCC(C)C)C2)cn1 (stereo not given) | 18.06 |
| CCN1CCc2c(c(COC)nn2C)C1 | -29.06 |
| O=C(Nc1ccccc1)C1CCCN(C(=O)Cn2cncn2)C1 (stereo not given) | 9.271 |
| O=C(NCC1(O)CCCCC1)c1coc(COc2cccc(F)c2)n1 | -6.674 |
| CC(C)c1cn(CC(=O)NC2CC(=O)N(CCc3ccccc3)C2)nn1 (stereo not given) | 94.88 |
| CCO[C@H]1CCN(S(=O)(=O)c2cn(C)cn2)[C@H]1Cc1ccccc1.O=C(O)C(F)(F)F | -2.456 |
| CCc1nnc(N2C[C@@H](NC(C)=O)[C@H](c3ccc(C)o3)C2)s1 | 0.4936 |
| Cc1ccc(C(CNCc2nccn2C)N2CCOCC2)s1 (stereo not given) | -4.854 |

Source: ChEMBL document CHEMBL3988442, “University of Dundee, Small-Polar-MMV Screening Library” (2021)
